Laboratory results reported in PubChem BioAssay (NCI).
Where “and” joins values, the source holds several entries; their conditions need not be identical. Equal values may be shown once. The panel holds about 79,000 compounds, 15% with a hit somewhere; the sample as a whole holds those more often. Values without a mark were called inactive. Calls of active or inactive are those of the source. Rule as the data show it: active = growth inhibition above about 70%; inactive = the rest.

Legend:
[1] = NCI Yeast Anticancer Drug Screen. Data for the rad50 strain (AID 155);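 also: 0% = growth of vehicle-only cultures of the same strain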; conditions: S. cerevisiae rad50 strain growth inhibition; at 50.0 µM; active compounds read high
Method in brief: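 Vehicle-treated cultures provide the reference for the growth inhibition reported for compound-exposed, repair-deficient yeast.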

[2] = NCI Yeast Anticancer Drug Screen. Data for the mec2-1 strain (AID 157); conditions: S. cerevisiae mec2-1 strain, at 50.0 µM, active compounds read high
Method in brief: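 Cells of the genetically defined mec2-1 yeast strain are incubated with test compound. Inhibition of growth is calculated against vehicle-treated controls.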

[3] = NCI Yeast Anticancer Drug Screen. Data for the sgs1 mgt1 strain (AID 161);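 also: 0% = growth of cultures given vehicle only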; conditions: S. cerevisiae sgs1 mgt1 strain, at 50.0 µM, active compounds read high
Method in brief: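 Read-out: growth inhibition vs vehicle controls. Cells: mutant yeast strain deficient in DNA damage repair.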

[4] = NCI Yeast Anticancer Drug Screen. Data for the cln2 rad14 strain (AID 165);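 also: 0% = growth equal to vehicle treated cultures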; conditions: S. cerevisiae cln2 rad14 strain, at 50.0 µM, active compounds read high
Method in brief: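 The screen exposed genetically defined yeast (cln2 rad14) to test compounds and scored growth inhibition relative to vehicle-treated controls.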

[5] = NCI Yeast Anticancer Drug Screen. Data for the bub3 strain (AID 167); conditions: S. cerevisiae bub3 mutant strain, at 50.0 µM, active compounds read high
Method in brief: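 Mutant yeast screening strain plus compound; vehicle-treated cultures serve as the 0% inhibition reference.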

[6] = NCI Yeast Anticancer Drug Screen. Data for the mlh1 rad18 strain (AID 175); conditions: S. cerevisiae mlh1 rad18 strain growth inhibition; at 50.0 µM; active compounds read high
Method in brief: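 Compound-treated yeast growth, normalised to vehicle controls. Strain bears defined DNA repair mutations.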

Row | Compound | growth inhibition [1] | growth inhibition [2] | growth inhibition [3] | growth inhibition [4] | growth inhibition [5] | growth inhibition [6]
1 | CC(C)N1CC(COc2cccc3ccccc23)OP1(=O)N(CCCl)CCCl (configuration not stated) | 97% (active) | 98.7% (active) | 52% | 98.3% (active) | 98.4% (active) | 98.4% (active)
2 | OCC[N+]12CN3CN(CN(C3)C1)C2 | 21.9% | 6.3% | 20.1% | 16.9% | 4.55% | 15.7%
3 | CN1CCc2c([nH]c3ccccc23)C1 | 18.4% | -7.3% | 20.6% | 17.2% | 1.2% | -45.1%
4 | O=P(O)(Oc1ccccc1)Oc1ccccc1 | 33.7% | 16.4% | 14.8% | 18.2% | 0.55% | 20.9%
5 | S=P(c1ccccc1)(N1CCOCC1)N1CCOCC1 | 7.8% | -9.85% | 7.65% | -16.4% | 13.4% | -1.9%
6 | CC(=O)OCCCn1nc(COC(N)=O)c2c1CC(C)CC2=O (configuration not stated) | 1% | -11.3% | -8.25% | -4.35% | -14.8% | 3.65%
7 | CCOC(=O)C1(C#N)C(C#N)(C#N)C12CCCCC2 (configuration not stated) (tested in a mixture with another compound) | 36.5% | 10.1% | 56% | 4.9% | 33.8% | 23.2%
8 | CC(C)CCCCCc1ccc(OCCOc2ccc(C(=O)Nc3ccc(S(=O)(=O)F)cc3[N+](=O)[O-])cc2)cc1 | 42.1% | -8.75% | 26.2% | -11.7% | 0.5% | 9.85%
9 | O=c1cc(O)c1=O | 23.2% | 18% | -6.05% | 14.9% | 16.8% | 31.9%
10 | CC1(C)N=C(c2ccccc2)C2(c3ccccc3)N1C2(C)C (configuration not stated) | -1.8% | 11.3% | 16.8% | -0.3% | 5.6% | -18.1%
11 | CC1NCCc2c1[nH]c1cc(O)ccc21 (configuration not stated) | 4.55% | -10.9% | 5.5% | -9.2% | -21.5% | 3.1%
12 | COP(=O)(OC)C(=O)c1ccc(C)cc1 | 14.7% | -6.05% | 1.55% | -36.8% | 15.9% | -7%
13 | CC1CCC2C(C)C3C(CC4C5CC=C6CC(OC7OC(CO)C(O)C(OC8OC(CO)C(O)C(O)C8O)C7OC7OC(C)C(O)C(O)C7O)CCC6(C)C5CCC43C)N2C1 (configuration not stated) | -3.25% and 9.1% | 11.8% and -8.5% | -5.75% and 10.2% | -6.3% and -9.3% | -1.65% and 1.95% | 36.5% and 15.3%
14 | COC1=CC(=O)OC(CCc2ccccc2)C1 (configuration not stated) | -2.7% | -5.9% | -1.9% | -14.2% | -9.35% | -4.85%
15 | CCOP(=O)(NCCc1ccccc1)OCC | -36.6% | -37.4% | -7.3% | -3.9% | -33% | -12.4%
16 | COc1cc(N=Nc2cccc(C(=O)O)c2)ccc1N(CCCl)CCCl | -12.4% | -16.4% | -30.9% | 17.7% | -3.3% | -23.3%
17 | COc1ccc(C(C)N)cc1 (configuration not stated) | -47.4% | -5.3% | -10.4% | -11.2% | -4.3% | -2.9%
18 | O=c1c2cc(Br)ccc2[nH]c(=S)n1-c1ccc(Br)cc1 | 9.95% | -7.2% | 15.2% | 18% | 35.5% | 12.2%
19 | C=C(C)C1(CC)C(=O)NC(=O)N(C)C1=O (configuration not stated) | 11.8% and -4.5% | 7.5% and 9.4% | -1.25% and -7.5% | 10.2% and -11.2% | 3.65% and 1.5% | -7.95% and -13.1%
20 | C[Si](C)(OC(=O)N(CCCl)CCCl)O[Si](C)(C)OC(=O)N(CCCl)CCCl | 14.8% | 1.05% | -33.6% | -11.4% | -31% | -45.6%
21 | N#Cc1ccc(NN=O)cc1 | 15.9% | -3.15% | 10.4% | -0.2% | 25% | 28.1%
22 | Cc1cccc(C)c1OCC1=NCCN1 | 4.75% | 14.3% | 0.1% | -55.6% | 5.5% | -13.1%
